Data from PubChem BioAssay.
Activity calls are given as the source filed them.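 The calls were made as follows, unless noted: active = inhibition above 20% together with a positive visual image hit; inconclusive = visual image hit but inhibition not above 20%; inactive = no visual image hit.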

Tests used:
[1] = inhibitors of TNFa-induced NFkB p65 translocation, primary screen, imaging, HUVEC, MLSMR starter and 10KST1 sets (AID 438); conditions: HUVEC TNFa-induced p65 nuclear translocation; cell count: measured here: nuclei count (cytotoxicity indicator), at 2.08 µM; inhibition: at 2 µM, stronger effect = higher value, 0% TNFa-plus-vehicle, 100% no-TNFa wells;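 also: compound added about 3h40 before a 20 min TNFalpha stimulation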;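 as to inhibition: signal is the nuclear over cytoplasmic p65 intensity ratio per well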
[2] = inhibitors of mutant huntingtin aggregation, primary screen, imaging, exon1htt(103Q)mCFP cells, high-content imaging (AID 483;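 active = visual image review flags a hit and inhibition of aggregation exceeds 20%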;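 also: compound exposure lasted 3 days before fixation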;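 as to nuclei count: percent of the per-plate median nuclei count of sample wells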); conditions: exon1htt(103Q)mCFP cell line, aggregate imaging, at 2 µM; inhibition of aggregation: stronger effect = higher value; nuclei count: measured here: cell count, toxicity
[3] = inhibitors of E-selectin induction by TNFa, primary screen, imaging, HUVEC, immunofluorescence, MLSMR starter and 10KST1 sets (AID 487;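 active = visually confirmed hit in the image check and inhibition above 20%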;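 as to inhibition: signal is fraction of cell area covered by stained E-selectin grains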;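 as to nuclei count: 100% = median nuclei count of all wells on the same plate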); conditions: HUVEC TNFalpha-induced E-selectin immunofluorescence imaging, at 2 µM; inhibition: stronger effect = higher value; nuclei count: measured here: cell number, toxicity
[4] = biological target: Voltage-gated potassium channel subunit beta-2 (Rattus norvegicus) (UniProt P62483); assay: KvBeta enzyme negative modulators, primary screen, biochemical, NADPH fluorescence (AID 622;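 active = fluorescence slope higher than the sample average by over 3 SD, cut at about -0.22 in these data, passing the limit was not always enough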;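 also: slope of raw intensity against log time taken from 70 to 1610 s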); conditions: recombinant KvBeta, 4-cyanobenzaldehyde reduction, at 10 µM, stronger effect = higher value
[5] = biological target: Voltage-gated potassium channel subunit beta-2 (Rattus norvegicus) (UniProt P62483); assay: KvBeta positive modulators, primary screen, biochemical, NADPH fluorescence (AID 623;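 active = NADPH fluorescence slope more negative than the mean of all samples by about 3 SD, 99.7% confidence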;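 also: fluorescence intensity change per second fitted from 20 to 320 s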); conditions: Recombinant KvBeta, NADPH fluorescence decrease slope, 10 min; at 10 µM; stronger effect = lower value
[6] = biological target: Alpha-2C adrenergic receptor (Homo sapiens) (UniProt P18825); assay: modulators of alpha2C/GIRK thallium flux, primary screen, cell-based, HEK293 alpha2C/GIRK1/2 (AID 624;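 active = fluorescence slope after compound addition differing from the mean of all screened samples at 99.7% confidence, in either direction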;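 also: slope of fluorescence ratio to pre-addition baseline per second over 15 to 24 s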); conditions: thallium flux BTC fluorescence, at 10 µM, actives lie on both sides
[7] = inhibitors of Sendai virus-induced IRF3 signaling, primary screen, TLR/RLR signaling modifier project, cell-based, Sendai virus stimulus, luciferase, 10K MLSCN set (AID 602276;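 active = inhibition at or above 50% at 10 µM; inactive = inhibition below 50%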;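 also: firefly luciferase from ISG56 promoter only with Renilla not read in this screen; 0% = Sendai virus plus DMSO and 100% = medium plus DMSO without virus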); conditions: HEK293 RL24 IRF3 luciferase reporter, at 10 µM, stronger effect = higher value
[8] = inhibitors of poly I:C-induced TLR3 signaling, primary screen, cell-based, poly I:C stimulus, luciferase, 10K MLSCN set (AID 602277;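 active = inhibition of the reporter signal at or above 50%; inactive = inhibition below 50%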); conditions: HEK293-TLR3 RL24 IRF3 luciferase reporter, at 10 µM, stronger effect = higher value

Chain of Alpha-2C adrenergic receptor (Homo sapiens) (P18825 whole entry, looked up): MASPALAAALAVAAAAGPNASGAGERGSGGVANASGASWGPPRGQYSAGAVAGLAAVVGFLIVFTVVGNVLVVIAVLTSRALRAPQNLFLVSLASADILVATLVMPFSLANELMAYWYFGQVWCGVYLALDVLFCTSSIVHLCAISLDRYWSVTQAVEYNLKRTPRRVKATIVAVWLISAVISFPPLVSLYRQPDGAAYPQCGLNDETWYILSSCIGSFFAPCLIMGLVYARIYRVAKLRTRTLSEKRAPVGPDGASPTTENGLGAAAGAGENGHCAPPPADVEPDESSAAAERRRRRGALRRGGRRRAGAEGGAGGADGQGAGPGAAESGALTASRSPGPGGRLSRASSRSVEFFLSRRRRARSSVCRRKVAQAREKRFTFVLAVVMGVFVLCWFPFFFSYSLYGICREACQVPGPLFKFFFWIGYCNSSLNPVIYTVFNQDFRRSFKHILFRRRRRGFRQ
Chain of Voltage-gated potassium channel subunit beta-2 (Rattus norvegicus) (P62483 whole entry, looked up): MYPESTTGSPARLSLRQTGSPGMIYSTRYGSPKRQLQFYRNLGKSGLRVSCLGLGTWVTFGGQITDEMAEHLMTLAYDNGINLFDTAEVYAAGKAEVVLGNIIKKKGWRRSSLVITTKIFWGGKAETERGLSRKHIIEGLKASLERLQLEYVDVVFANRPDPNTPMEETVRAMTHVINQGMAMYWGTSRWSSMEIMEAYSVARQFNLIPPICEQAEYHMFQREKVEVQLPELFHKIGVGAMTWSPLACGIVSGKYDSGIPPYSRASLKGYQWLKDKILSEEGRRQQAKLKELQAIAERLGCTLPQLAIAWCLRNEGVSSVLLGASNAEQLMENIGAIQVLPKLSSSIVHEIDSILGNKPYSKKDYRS

| SMILES | cell count [1] | inhibition [1] | inhibition of aggregation [2] | nuclei count [2] | inhibition [3] | nuclei count [3] | fluorescence slope [4] | NADPH fluorescence slope [5] | slope [6] | inhibition [7] | inhibition [8] |
| --- | --- | --- | --- | --- | --- | --- | --- | --- | --- | --- | --- |
| CCOC(=O)/C=C1\CC(=O)Nc2nonc2N1 | 330 | -3.4% (inactive) | 2% (inactive) | 105% | -22.6% (inactive) | 118% | -0.507 (inactive) | -6.7e-05 (inactive) | 0.00414 (inactive) | 22% (inactive) | 21.4% (inactive) |
| CSc1c(C#N)c(N)c(C#N)c2c1COC(C)(C)C2 | 723 | -2.6% (inactive) | -6.1% (inactive) | 83% | -34% (inactive) | 103% | -0.501 (inactive) | -4.2e-05 (inactive) | 0.00561 (inactive) | 17.3% (inactive) | 25.5% (inactive) |
| Cc1ccc(Nc2nc(N)nc(CN3CCCCCC3)n2)cc1 | 350 | 6.8% (inactive) | 2.4% (inactive) | 96.1% | 69.8% (active) | 88.8% | -0.449 (inactive) | -2.5e-05 (inactive) | 0.00438 (inactive) | 8.97% (inactive) | 24.6% (inactive) |
| O=C(Nn1cnnc1)C1Cc2ccccc2CN1S(=O)(=O)c1ccc(F)cc1 (centres undefined) | 326 | -6.7% (inactive) | 7.4% (inactive) | 95.2% | 0.9% (inactive) | 95.6% | -0.481 (inactive) | -2.7e-05 (inactive) | 0.00658 (inactive) | 14.1% (inactive) | 24.9% (inactive) |
| CC(=O)c1ccc(NC2OC(C)C(O)C(O)C2O)cc1 (centres undefined) | 329 | 4.3% (inactive) | -0.6% (inactive) | 93.8% | -90% (inactive) | 103% | -0.382 (inactive) | -8.6e-06 (inactive) | 0.00391 (inactive) | -11.5% (inactive) | -11.5% (inactive) |
| O=C1CC(N2CCOCC2)C(=O)N1c1ccccc1Cl (centres undefined) | 386 | -0.6% (inactive) | 13.9% (inactive) | 96.9% | -25.3% (inactive) | 128% | -0.338 (inactive) | 1.7e-05 (inactive) | 0.00688 (inactive) | 9.93% (inactive) | 18% (inactive) |
| CC12CCC(C(=O)N3CCCCC3)(CC1=O)C2(C)C (centres undefined) | 483 | 2% (inactive) | -4.8% (inactive) | 99.5% | -305% (inactive) | 126% | -0.299 (inactive) | 8.8e-06 (inactive) | 0.00667 (inactive) | 10.9% (inactive) | 28.7% (inactive) |
| O=C(NCCc1ccccn1)c1ccc(COc2ccccc2)o1 | 450 | -26.3% (inactive) | 8.3% (inactive) | 93.3% | -39.9% (inactive) | 156% | -0.449 (inactive) | -4.6e-05 (inactive) | 0.00624 (inactive) | 3.41% (inactive) | -2.41% (inactive) |
| CCSc1nnc(NC(=O)c2ccccn2)s1 | 351 | 2.9% (inactive) | 13.2% (inactive) | 85.6% | 21.4% (inactive) | 102% | -0.583 (inactive) | 3.3e-06 (inactive) | 0.00493 (inactive) | 4.15% (inactive) | 15.7% (inactive) |
| CCOC(=O)Cn1nc(-c2ccc(C)cc2)ccc1=O | 534 | -21% (inactive) | 31% (inactive) | 121% | -42.9% (inactive) | 108% | -0.393 (inactive) | -0.000149 (inactive) | 0.00747 (inactive) | -9.24% (inactive) | -5.48% (inactive) |
| COc1cccc(N(C(C)=O)c2nc(C)cc(C)c2C#N)c1 | 278 | 13.4% (inactive) | -28.3% (inactive) | 113% | -47.7% (inactive) | 102% | -0.557 (inactive) | -1.8e-05 (inactive) | 0.00529 (inactive) | 17.6% (inactive) | 28.7% (inactive) |
| Cc1cccc(C)c1OCc1nnc(SCC(=O)Nc2ccccc2F)o1 | 592 | -12% (inactive) | 21.8% (inactive) | 67.2% | 4% (inactive) | 109% | -0.558 (inactive) | -3e-05 (inactive) | 0.00659 (inactive) | 16.4% (inactive) | 25.4% (inactive) |
| Cc1onc(-c2c(Cl)cccc2Cl)c1C(N)=O | 406 | 6.3% (inactive) | -2.8% (inactive) | 98.3% | -52% (inactive) | 98.7% | -0.5 (inactive) | 2.7e-05 (inactive) | 0.00603 (inactive) | -11.6% (inactive) | 7.29% (inactive) |
| CCOC(=O)c1cccc(NC(=O)CS(=O)(=O)Cc2nc(-c3cccc(OC)c3)oc2C)c1 | 572 | -40.8% (inactive) | -19.3% (inactive) | 106% | -15.4% (inactive) | 102% | -0.524 (inactive) | -3.5e-05 (inactive) | 0.00568 (inactive) | -5.01% (inactive) | 12.4% (inactive) |
| COc1nc(C)ccc1-c1noc(-c2ccncc2)n1 | 255 | 7% (inactive) | -7.3% (inactive) | 36.4% | -40% (inactive) | 130% | -0.468 (inactive) | -1.8e-06 (inactive) | 0.00545 (inactive) | -26% (inactive) | -82.9% (inactive) |
| COc1ccc2c(c1)OC(O)(C(F)F)CC2=O (centres undefined) | 406 | 1.5% (inactive) | 5.7% (inactive) | 91.2% | -205% (inactive) | 96.2% | -0.398 (inactive) | 2.1e-05 (inactive) | 0.00381 (inactive) | 6.89% (inactive) | 28.4% (inactive) |
| CCOC(=O)c1[nH]c(CSc2nnc(-c3ccncc3)n2CCOC)c(C(=O)OCC)c1C | 368 | 1.1% (inactive) | -5.7% (inactive) | 107% | -89.1% (inactive) | 127% | -0.486 (inactive) | 1.9e-05 (inactive) | 0.00635 (inactive) | 8.8% (inactive) | 11.1% (inactive) |
| COc1ccc(NC2c3ncccc3C(=O)N2Cc2ccccc2)c(OC)c1 (centres undefined) | 480 | 1.6% (inactive) | -17% (inactive) | 116% | -31.3% (inactive) | 114% | -0.609 (inactive) | -9.3e-06 (inactive) | 0.00393 (inactive) | 7.6% (inactive) | 15.8% (inactive) |
| COc1ccc2[nH]c(=O)c(CNC3CCCCC3)cc2c1 | 673 | 6.3% (inactive) | 3.5% (inactive) | 112% | -17.6% (inactive) | 90.1% | -0.452 (inactive) | -3.4e-05 (inactive) | 0.00407 (inactive) | 6.87% (inactive) | 29% (inactive) |
| O=c1c2cc(N3CCOCC3)ccc2[nH]c(=S)n1CCCN1CCCCC1 | 522 | 6.2% (inactive) | -8.5% (inactive) | 121% | -2.6% (inactive) | 106% | -0.0837 (active) | 8.7e-06 (inactive) | 0.00508 (inactive) | -10.1% (inactive) | 23.3% (inactive) |
| C=CCN1C(=O)C2(C(C#N)=C(N)Oc3n[nH]c(CCC)c32)c2ccccc21 (centres undefined) | 389 | 3.2% (inactive) | -32.8% (inactive) | 95.3% | -37.6% (inactive) | 114% | -0.625 (inactive) | -3.8e-05 (inactive) | 0.00735 (inactive) | 11.3% (inactive) | 16.8% (inactive) |
| Cc1ccc(CN2C(=O)CCC2C(=O)NCCCN2CCC(C)CC2)cc1 (centres undefined) | 379 | -7.4% (inactive) | 19.6% (inactive) | 85.5% | 6.2% (inactive) | 77.7% | -0.584 (inactive) | -3.4e-05 (inactive) | 0.00384 (inactive) | 14.7% (inactive) | 9.9% (inactive) |
| CCc1ccc(Nc2cc(=O)n(C3CCCCC3)c(=O)[nH]2)cc1 | 385 | 3.9% (inactive) | -8.7% (inactive) | 104% | -1.5% (inactive) | 121% | -0.579 (inactive) | -2.4e-05 (inactive) | 0.00696 (inactive) | -13.5% (inactive) | -97.2% (inactive) |
| CCOC(=O)c1cc2c(=O)n3ccccc3nc2n(CC(C)C)c1=NC(=O)c1ccco1 | 659 | -13.4% (inactive) | 6.2% (inactive) | 96.7% | -49.4% (inactive) | 112% | -0.532 (inactive) | -5.6e-06 (inactive) | 0.00344 (inactive) | 2.77% (inactive) | 20.4% (inactive) |
| COc1ccc(CC(=O)NC2CCN(CC(=O)Nc3ccc4c(c3)OCCO4)CC2)cc1OC | 635 | -1.6% (inactive) | -5.8% (inactive) | 88.5% | -29.5% (inactive) | 111% | -0.428 (inactive) | -6.5e-06 (inactive) | 0.00308 (inactive) | 6.1% (inactive) | -5.8% (inactive) |
| O=C(NCC1CCCO1)C1CCN(S(=O)(=O)c2cccc3cccnc23)CC1 (centres undefined) | 651 | -5% (inactive) | 6.8% (inactive) | 104% | -63.2% (inactive) | 114% | -0.516 (inactive) | 1.4e-05 (inactive) | 0.00614 (inactive) | 10.7% (inactive) | 25.3% (inactive) |
| COc1ccc(OCC(=O)N2CCN(C(=O)Cc3ccccc3)CC2)cc1 | 616 | -22.3% (inactive) | -1.4% (inactive) | 106% | -14.3% (inactive) | 101% | -0.517 (inactive) | -4.7e-05 (inactive) | 0.00449 (inactive) | -10.1% (inactive) | -7.66% (inactive) |
| Cn1cc(-c2nc3ccccc3[nH]2)c2ccccc21 | 250 | 2.1% (inactive) | 33.7% (inactive) | 82.6% | 55.1% (inactive) | 83.3% | -0.416 (inactive) | -6e-05 (inactive) | 0.00369 (inactive) | -9.53% (inactive) | -51.2% (inactive) |
| CN(C)CCCn1c(N)c(C#N)c2nc(C#N)c(C#N)nc21 | 735 | -14.6% (inactive) | 0% (inactive) | 128% | -55.1% (inactive) | 106% | -0.0856 (active) | -1.8e-05 (inactive) | 0.00617 (inactive) | 48.9% (inactive) | 79.3% (active) |
